Some structures have more than one record in an assay (separate samples or runs), and their calls can disagree. Active and inactive are the calls of the source. How the source made its calls: active means hit-call score of the fitted dose curve at least 0.9, where 1 is the maximum; inactive means score below 0.9.
Key:
[1] = ATG_CRE_CIS: Attagene CIS-FACTORIAL HepG2 Assay for human cAMP Responsive Element (CRE) binding protein 3 (AID 2282926); conditions: HepG2 CRE cis-reporter, Attagene multiplexed mRNA; actives raise or lower the signal
Outline: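 Transfected HepG2 were treated for 24 hours, then RNA was extracted and reporter cDNA amplified with sequence-specific primers. Labelled fragments were separated by capillary electrophoresis, and the CRE signal was fitted bidirectionally with DMSO as baseline.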

[2] = biological target: CCAAT/enhancer-binding protein beta (Homo sapiens) (UniProt P17676); assay: ATG_C_EBP_CIS: Attagene CIS-FACTORIAL HepG2 Assay for human CCAAT/Enhancer Binding Protein (C/EBP) beta (AID 2282927); conditions: HepG2 Attagene cis-factorial transcription factor reporter; actives raise or lower the signal
Outline: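 Changes in reporter mRNA, rather than exogenous chimeric receptor activity, reflect native C/EBP signalling in transfected HepG2 cells dosed for 24 h; transcripts are detected by RT-PCR and capillary electrophoresis.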

[3] = ATG_CMV_CIS: Attagene CIS-FACTORIAL HepG2 Assay for human CMV (Internal Marker) (AID 2282928); conditions: HepG2 CMV promoter reporter, transcription factor profiling; actives raise or lower the signal;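 further: endpoint acts as a background internal control marker rather than a target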
Outline: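 CMV internal-marker background readout in transiently transfected HepG2 cells bearing cis-regulated reporter units. Reporter mRNA is measured 24 h after dosing by RT-PCR and capillary electrophoresis, with bidirectional fitting against DMSO.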

Chain of CCAAT/enhancer-binding protein beta (Homo sapiens) (P17676 whole entry, looked up): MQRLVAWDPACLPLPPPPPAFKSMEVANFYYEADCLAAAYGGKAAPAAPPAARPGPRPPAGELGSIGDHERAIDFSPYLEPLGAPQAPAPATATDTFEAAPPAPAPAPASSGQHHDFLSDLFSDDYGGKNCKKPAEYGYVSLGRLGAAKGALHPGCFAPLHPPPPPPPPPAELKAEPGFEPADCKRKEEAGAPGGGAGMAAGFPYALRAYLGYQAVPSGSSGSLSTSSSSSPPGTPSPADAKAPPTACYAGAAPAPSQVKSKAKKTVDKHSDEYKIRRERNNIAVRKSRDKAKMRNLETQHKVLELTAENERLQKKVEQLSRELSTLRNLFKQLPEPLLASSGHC

CCCCCCCCCCCCCCCC(=O)OC
outcome [1]: inactive | outcome [2]: inactive | outcome [3]: inactive

CCOC=C(C(=O)OCC)C(=O)OCC
outcome [1]: inactive | outcome [2]: inactive | outcome [3]: inactive

CC1CNCC(C)O1 (configuration not stated)
outcome [1]: inactive | outcome [2]: inactive | outcome [3]: inactive

CCO[Si](CCC1CCC2OC2C1)(OCC)OCC (configuration not stated)
outcome [1]: inactive | outcome [2]: inactive | outcome [3]: inactive

O=P(O)(O)CCC(F)(F)C(F)(F)C(F)(F)C(F)(F)C(F)(F)C(F)(F)F
outcome [1]: inactive | outcome [2]: inactive | outcome [3]: inactive

FC(F)(F)N1C(F)(F)C(F)(F)OC(F)(F)C1(F)F
outcome [1]: inactive | outcome [2]: inactive | outcome [3]: inactive

c1cnc2c(c1)ccc1cccnc12
outcome [1]: inactive | outcome [2]: inactive | AC50 [3]: 2.89 µM (active) | outcome [3]: inactive

c1ccc2c(c1)CCC2
outcome [1]: inactive | outcome [2]: inactive | outcome [3]: inactive

CC(C)[C@@H]1CC[C@@H](C)C[C@H]1O
outcome [1]: inactive | outcome [2]: inactive | outcome [3]: inactive

CCCCCCCCCCCC(=O)NCCCN(C)C
AC50 [1]: 20.3 µM (active) | outcome [2]: inactive | outcome [3]: inactive

O=S(=O)(O)c1ccccc1
outcome [1]: inactive | outcome [2]: inactive | outcome [3]: inactive

COc1ccc(C#N)cc1
outcome [1]: inactive | outcome [2]: inactive | outcome [3]: inactive

Cc1ccc(N=Nc2c(O)ccc3ccccc23)c(C)c1
outcome [1]: inactive | outcome [2]: inactive | outcome [3]: inactive

CCc1cccc(CC)c1NC(=O)C(=O)O
outcome [1]: inactive | outcome [2]: inactive | outcome [3]: inactive

C=CC(=O)OCCC(F)(F)C(F)(F)C(F)(F)C(F)(F)C(F)(F)C(F)(F)C(F)(F)C(F)(F)F
outcome [1]: inactive | outcome [2]: inactive | outcome [3]: inactive

CCCCCCCCCCCCCC[n+]1ccccc1
outcome [1]: inactive | outcome [2]: inactive | outcome [3]: inactive

CCOC(=O)CN[C@@H](C(=O)N1CC[C@H]1C(=O)NCc1ccc(/C(N)=N/O)cc1)C1CCCCC1
outcome [1]: inactive | outcome [2]: inactive | outcome [3]: inactive
